RORgamma inh = inhibitors of mouse ROR gamma transcriptional activity; Drosophila S2 Gal4-RORgamma UAS-luciferase reporter, 20 h; actives 5.4% (n = 310,000); P51450; Potency, µM (top dose mostly 53.6 µM), inactives show at the top dose activity change, negative = inhibition, hits mostly inhibitors; AID 2551; note: potency is the fitted concentration of half-maximal effect; % is set by controls: 0 for no effect and ±100 for the full control effect; nearly all actives have a fitted effect of over 60% in size
Target sequence (P51450 whole entry, looked up, the tested form may be a part): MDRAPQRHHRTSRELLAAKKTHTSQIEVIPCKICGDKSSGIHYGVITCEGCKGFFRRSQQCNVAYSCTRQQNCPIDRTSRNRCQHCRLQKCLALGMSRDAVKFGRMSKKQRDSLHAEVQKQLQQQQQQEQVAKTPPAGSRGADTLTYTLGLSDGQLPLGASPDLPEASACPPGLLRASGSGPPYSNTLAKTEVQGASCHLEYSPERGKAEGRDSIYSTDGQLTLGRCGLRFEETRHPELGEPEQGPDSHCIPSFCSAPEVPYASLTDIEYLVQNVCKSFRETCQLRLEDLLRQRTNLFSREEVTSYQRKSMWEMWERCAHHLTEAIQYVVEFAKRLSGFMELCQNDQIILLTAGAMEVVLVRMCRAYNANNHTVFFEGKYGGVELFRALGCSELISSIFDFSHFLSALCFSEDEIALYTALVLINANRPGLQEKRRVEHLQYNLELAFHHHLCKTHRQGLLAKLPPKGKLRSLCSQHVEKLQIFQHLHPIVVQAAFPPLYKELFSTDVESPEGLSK
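A Gal4/UAS one-hybrid system in insect cells: metallothionein-promoter Gal4–ROR gamma fusion plus Photinus luciferase reporter. Copper sulfate 700 uM final, 20 hr ambient incubation, luminescent detection after 10 min with reagent.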
Gal4-VP16 FLuc = Gal4-VP16 reporter inhibition counter-screen. actives 3.5% (n = 310,000). Drosophila S2 Gal4-VP16 UAS-luciferase, luminescence, 20 h. AID 2546. Potency, µM (titrated, usually from 53.6 µM), for the others: at the highest dose activity, negative = inhibition, most hits filed as inhibitors;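 note: Gal4-VP16 expression switched on by copper sulfate through the metallothionein promoter; potency is the fitted concentration of half-maximal effect; % is set by controls: 0 for no effect and ±100 for the full control effect; nearly all actives have a fitted effect of over 50% in size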
uPA surface inh = inhibitors of cell surface uPA generation; cell surface uPA generation assay, qHTS; actives 0.31% (n = 330,000); AID 540303; Potency, µM (series often up to 38.3 µM), without a hit: at the highest dose activity change, negative = inhibition, hits mostly inhibitors; active = well fitted inhibition curve with a large enough effect; inconclusive = small, poorly fitted or top-dose-only effect; inactive = no such curve, though single readings can be large or run the other way; tested in mouse RAW 264.7 cells; note: potency is the fitted concentration of half-maximal effect; % is set by controls: 0 for no effect and ±100 for the full control effect; nearly all actives have a fitted effect of over 55% in size
TRPV1 ag = agonists of human vanilloid receptor 1 (TRPV1). Q8NER1. TRPV1-expressing cells, Fluo-8 calcium influx, agonist mode. activation, % at 8.33 µM. actives 0.19% (n = 320,000). AID 540275; in the data active = activation above about 80%; inconclusive = between about 30% and that limit; note: 0% is about no effect
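Fluo-8 calcium influx in TRPV1-expressing cells, kinetic read (ex 480/em 520 nm). Compound added and read 3 min for agonist activity, followed by capsaicin at EC20 final and 2 min further read for enhancement.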
TRPV1 PAM = human TRPV1 potentiation. AID 540277. potentiation, % at 8.33 µM. TRPV1-expressing cells, Fluo-8 calcium influx, capsaicin EC20 potentiation. actives 0.02% (n = 320,000); in the data active = potentiation above about 80%; inconclusive = between about 30% and that limit; note: 0% is about no effect
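Cells expressing TRPV1 were dye-loaded with Fluo-8 and read kinetically: 10 s baseline, 3 min after compound (agonist portion), then 2 min after EC20 capsaicin (allosteric enhancer portion). Calcium-bound dye fluorescence at 480/520 nm.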
* = called active by the depositor; u = inconclusive; x = not tested or not shown; [ ] = dose if it differs, or a comment. In the library only some 5.8% were active in any assay of this set; here they are far more common. Unless noted, calls come from the whole dose curve; as a rule, active = well fitted curve in the direction sought with a large enough effect; inconclusive = small, poorly fitted or top-dose-only effect, or another doubt; inactive = no such curve, though single readings can be large; an effect the other way counts as inactive or inconclusive.

SMILES	RORgamma inh	Gal4-VP16 FLuc	uPA surface inh	TRPV1 ag	TRPV1 PAM
COc1cccc(OCC(=O)O/N=C(\N)c2ccc(OC)c(OC)c2)c1	23%	-3%	21%	-2	6
CSc1ncc(Cl)c(C(=O)Nc2nnc(SC/C=C/c3ccccc3)s2)n1	2%	-14%	x	-5	7
CC(=O)c1cc(CN2CCN(Cc3ccccc3)C(CCO)C2)cs1 (stereo unspecified)	-4%	-2%	0%	-1	-2
COc1ccc(-c2oc3c(OC)c(OC)c(OC)c(O)c3c(=O)c2OC)cc1OC	11µM*	u	-29%	8	6
CCOC(=O)C1(Cc2ccccc2)CCN(Cc2ccc3cc(NC(C)=O)ccc3n2)CC1	-9%	-7%	-1%	16	-4
COc1ccc(CN(C)Cc2nc(Cc3cccc(F)c3)no2)c2cccnc12	u	7.1µM*	-9%	10	-7
CC(C)CNC(=S)Nc1ccc(Oc2ccccc2)cc1	3.5µM*	4µM*	4%	23	-1
Cc1cc(-c2cc(C(=O)NCc3ccccc3)on2)nc(S(C)(=O)=O)n1	5µM*	u	u	1	-29
CC(C)c1ccc(/C=C/C(=O)NC(=S)NN2CCOCC2)cc1	4µM*	4.5µM*	-2%	-4	12
O=C(Nc1cccnc1)c1cc2c(s1)-c1ccccc1OC2	4.5µM*	-9%	-8%	-3	-1
Cc1[nH]n(-c2ncc(-c3ccc(Cl)cc3)s2)c(=O)c1C(c1ccc(Cl)cc1)C(C#N)C#N (stereo unspecified)	14µM*	u	0%	-2	2
Cc1cc(=O)[nH]c(SCC(=O)c2ccc(C(C)C)cc2)n1	1.1µM*	u	-5%	8	-9
Cc1ccc(-c2n[nH]c(=S)n2/N=C/c2c(C)[nH]n(-c3ccccc3)c2=O)cc1	10µM*	-26%	-5%	3	6
CC(C)CN1CCN=C1N(C)C	x	x	13%	-2	19
CCNC(=S)N/N=C/c1ccc(OCC(=O)Nc2ccc(C)cc2)cc1	18µM*	u	x	-2	-3
O=C(Nc1cc(S(=O)(=O)N2CCCCC2)ccc1O)c1ccccc1NS(=O)(=O)c1ccc(F)cc1	40%	4%	1%	4	-3
COc1ccc(C(=O)Nc2nc3ccccc3[nH]2)cc1S(=O)(=O)N1CCCC1	11µM*	u	0%	0	16
CSc1ccc(/C=C/C(=O)c2ccc(O)cc2)cc1	0.5µM*	1.1µM*	-18%	1	-1
O=C(O)CSCC(=O)Nc1ccc(C2CCCCC2)cc1	2.2µM*	3.2µM*	-2%	16	-27
Cc1cc(C)cc(NC(=O)C2CCN(C(=O)c3cccs3)CC2)c1	-5%	-30%	1%	0	7
Cc1ccc2nc(-c3ccccn3)oc2c1	10µM*	u	-10%	3	14
CC(C)(C)c1cc(NC(=O)c2cccc(S(=O)(=O)N3CCOCC3)c2)no1	43%	9%	-2%	80*	-7
CC(C)(C)n1cnc2cc(NCc3cccs3)ccc21	11µM*	5%[10 µM]	-9%	0	u
O=C(NC(=S)Nc1cccc2cccnc12)c1ccccc1	2.2µM*	6.3µM*	0%	17	1
COc1cccc(-c2nnc(NC(=O)CCS(=O)(=O)c3ccc(C)cc3)o2)c1	x	x	-22%	2	3
SMILES	RORgamma inh	Gal4-VP16 FLuc	uPA surface inh	TRPV1 ag	TRPV1 PAM
COC(=O)CS	0%	4%	x	x	x
Cc1ccc(OCCC(=O)OC(C)C(=O)Nc2ccc(Cl)cn2)cc1 (stereo unspecified)	x	x	-3%	15	-22
CCC(=O)Nc1ccc(C(=O)N/N=C/c2ccc([N+](=O)[O-])cc2)cc1	u	-1%	-7%	19	-8
CCc1c2c(nc3ccc(OC)cc13)OC(CC)C2 (stereo unspecified)	-30%	21%	x	x	x
Cc1ccc(-n2c(-c3ccccc3)n[nH]c2=S)c(C)c1	5µM*	4.5µM*	26%	2	-2
O=C(Nc1ccc(Br)cn1)c1cccc(C(=O)Nc2ccc(Br)cn2)c1	u	1.3µM*	0%	9	-15
Cc1cccc(NC(=O)C2Cc3ccccc3O/C2=N\O)c1 (stereo unspecified)	-1%	0%	2%	-2	4
CCn1c(-c2c(Cl)c(C)nn2C)n[nH]c1=S	u	-27%	1%	0	5
COCCCN=Cc1c(-c2ccccc2)[nH]n(-c2nc3ccccc3s2)c1=O	8.9µM*	u	7%	u	-1
COc1ccccc1-c1nccc(N2CCN(C)CC2)n1	-12%	4%	x	x	x
